An excerpt weighted towards active compounds, which were near 15% of everything screened.
DT40 TDP1 no CPT: qHTS for Inhibitors of human tyrosyl-DNA phosphodiesterase 1 (TDP1): qHTS in cells in absence of CPT; DT40 Tdp1-/- hTDP1 cells, no CPT, ATP luminescence, 48 h; Potency, µM (series often up to 46.2 µM), for the others: at the top dose activity change, negative = growth inhibition, hits mostly inhibitors; 15% of 420,000 active; AID 686978, 2013; further: nearly all actives have a fitted effect of over 55% in size
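Chicken DT40 Tdp1-/- cells complemented with human TDP1, screened without camptothecin (DMSO vehicle only), 400 cells/well. Compounds pin-transferred, cells incubated at 37 °C for at least 48 hr. Growth read as ATP-dependent luminescence (CellTiter-Glo, 30 min at RT).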
RORgamma inh: ROR gamma (mouse) transcription inhibition; Potency, µM (top dose mostly 53.6 µM), for the others: at the highest dose activity change, negative = inhibition, usual class: inhibitors; 5.4% of 310,000 active; AID 2551; Drosophila S2 Gal4-RORgamma UAS-luciferase reporter, 20 h; further: nearly all actives have a fitted effect of over 60% in size
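Stable Schneider cell line, Gal4 DNA-binding domain fused to ROR gamma, UAS-luciferase. Cmpd 1 hr RT → CuSO4 700 uM final → 20 hr RT → luciferase reagent 10 min → luminescence.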
ALOX12 inh: inhibitors of human 12S-lipoxygenase ALOX12 | AID 1671190 | P18054 | Potency, µM (highest dose often 108 µM), inactives show top-dose activity change, negative = inhibition, most hits filed as inhibitors | purified 12hLO, xylenol orange hydroperoxide absorbance | 1.1% of 580,000 active
Target sequence (P18054 whole entry, looked up): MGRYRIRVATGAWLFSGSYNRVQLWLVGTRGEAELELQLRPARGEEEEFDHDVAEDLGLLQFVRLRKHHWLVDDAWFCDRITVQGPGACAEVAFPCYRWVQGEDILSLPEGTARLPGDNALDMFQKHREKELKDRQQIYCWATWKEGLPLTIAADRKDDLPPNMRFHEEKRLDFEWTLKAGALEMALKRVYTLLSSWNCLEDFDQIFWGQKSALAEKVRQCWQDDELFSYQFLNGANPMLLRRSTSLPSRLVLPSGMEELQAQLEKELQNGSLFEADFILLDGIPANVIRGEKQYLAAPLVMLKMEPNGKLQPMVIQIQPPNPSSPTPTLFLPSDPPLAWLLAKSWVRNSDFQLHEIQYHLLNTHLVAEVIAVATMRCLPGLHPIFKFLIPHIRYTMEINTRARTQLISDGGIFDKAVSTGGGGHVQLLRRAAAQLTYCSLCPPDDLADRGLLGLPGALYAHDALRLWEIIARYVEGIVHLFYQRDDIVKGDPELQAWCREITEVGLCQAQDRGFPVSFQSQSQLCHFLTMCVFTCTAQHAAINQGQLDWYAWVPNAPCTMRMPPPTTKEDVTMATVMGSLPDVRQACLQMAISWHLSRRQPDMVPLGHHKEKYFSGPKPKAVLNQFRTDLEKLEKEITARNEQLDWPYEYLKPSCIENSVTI
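Hydroperoxide product was detected by ferrous iron/xylenol orange as the 573 to 405 nm absorbance ratio. Arachidonic acid at 40 uM (final) was turned over for 30 min at room temperature by 150 nM human 12hLO, pH 7.0 Hepes buffer, after 15 min compound preincubation.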
ELG1 repair inh: ELG1-dependent DNA repair inhibition | HEK293T ELG1-luciferase reporter, luminescence, 16 h; DNA damage induced by 5-fluorouridine | Potency, µM (titrated, usually from 46.1 µM), for the others: at the top dose activity change, negative = inhibition, actives largely listed as inhibitors | 2.3% of 330,000 active; further: nearly all actives have a fitted effect of over 55% in size
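HEK293T cells expressing luciferase-tagged ELG1 (2,000/well) received 5-Fluorouridine plus compound or DMSO for 16 hr at 37 °C. Luciferase was read by ONE-Glo luminescence after 30 min at room temperature.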
Gal4-VP16 FLuc: inhibits Gal4-VP16 luciferase reporter, ROR gamma counter-screen; Drosophila S2 Gal4-VP16 UAS-luciferase, luminescence, 20 h; Potency, µM (highest dose often 53.6 µM), without a hit: at the top dose activity, negative = inhibition, hits mostly inhibitors; 3.5% of 310,000 active; AID 2546;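 further: Gal4-VP16 expression switched on by copper sulfate through the metallothionein promoter; nearly all actives have a fitted effect of over 50% in size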
TDP1 cell CPT: DT40-hTDP1 cell growth loss with CPT; chicken DT40 Tdp1-/-;hTDP1 cells + 20 nM CPT, ATP luminescence, 48 h; Potency, µM (highest dose often 46.2 µM), without a hit: at the highest dose activity change, negative = growth inhibition, actives largely listed as inhibitors; 12% of 420,000 active; AID 686979; further: nearly all actives have a fitted effect of over 55% in size
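Chicken DT40 Tdp1-/- cells stably complemented with human TDP1 were seeded at 400 cells/well in medium containing 20 nM camptothecin, exposed to pin-transferred compounds, and grown at 37 °C for at least 48 hr. Viability was read as ATP luminescence.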
Active calls of the source: *; ? = inconclusive; nt = no result shown; ! = not active in a repeat; [ ] = dose if it differs, or a comment. The call rests on the fitted dose curve; in most records, active means well fitted curve in the direction sought with a large enough effect; inconclusive means small, poorly fitted or top-dose-only effect, or another doubt; inactive means no such curve, though single readings can be large; an effect the other way counts as inactive or inconclusive. On the % scale 0 is the no-effect control and ±100 the full control effect; potency means the concentration at half of the fitted maximal effect.

SMILES | DT40 TDP1 no CPT | RORgamma inh | ALOX12 inh | ELG1 repair inh | Gal4-VP16 FLuc | TDP1 cell CPT
COc1ccc(CCNC(=O)CSc2ncc(C(=O)Nc3ccccc3)c(=O)n2C)cc1 | ? | nt | 10.3% | 4.0% | nt | ?
CSc1nc(O)c(C(c2ccc(F)cc2)c2c(O)nc(SC)[nH]c2=O)c(=O)[nH]1 | -35.1% | nt | ? | nt | nt | 3.2%
CC1N(C)c2cc(NC(=O)c3cccs3)c(P(=O)(Nc3ccc([N+](=O)[O-])cc3)N3CCOCC3)cc2C1(C)C (centres undefined) | 18.4µM* | ? | ? | 18.3µM* | -2.1% | ?
Cc1cccc(NC(=S)NC(C)C(c2ccccc2)N2CCN(C)CC2)c1C (centres undefined) | 25.9µM* | 11.2µM* | 0.0% | ? | -7.5% | ?
COC(=O)c1cc(O)cc(OC)c1Oc1cc(C)cc(O)c1C(=O)O | 1.03µM* | 0.0% | ? | ? | 7.08µM* | 1.16µM*
Cc1cc(=O)c(C(=O)N2CCN(S(=O)(=O)c3ccccc3C#N)CC2)nn1-c1ccccc1F | nt | nt | 11.6% | nt | nt | nt
CN(C(=O)CN1C(=O)NC2(CCCCC2)C1=O)c1ccccc1 | nt | nt | 11.9% | nt | nt | nt
Cc1nc2cc(-c3cccc(F)c3)nn2c(C)c1CCC(=O)NC(C)CCc1ccco1 (centres undefined) | ? | 11.2µM* | nt | ? | -2.3% | ?
O=C(Nc1cccc(Cl)c1)[C@@H]1COCC(=O)N1Cc1ccccc1 | nt | nt | 34.7% | nt | nt | nt
CC(C(=O)NC(C)(C)C)n1c(C(c2ccccc2)c2ccccc2)nc2ccccc21 (centres undefined) | ? | nt | 2.8% | nt | nt | ?
CCCCCC(=O)N[C@@H](c1ccccc1)[C@@H](O)C(=O)O[C@H]1C[C@@]2(O)[C@@H](OC(=O)c3ccccc3)C3[C@](C)(C(=O)[C@H](OC(C)=O)C(=C1C)C2(C)C)[C@@H](O)C[C@H]1OC[C@@]31OC(C)=O (some centres undefined) | 0.103µM* | ? | 13.4% | -24.3% | ? | 0.116µM*
CC(C)CCOc1ccc(C(=O)NCC2OCCc3ccccc32)cc1 (centres undefined) | ? | nt | -26.2% | nt | nt | ?
COc1cccc(C2=NOC(C(=O)NCc3ccccc3)C2)c1 (centres undefined) | 4.61µM* | 19.7% | -8.0% | 14.6% | 3.2% | 5.17µM*
COc1ccc(CCNC(=O)CCSCc2ccccc2F)cc1OC | -14.2% | 9.6% | 0.0% | 0.2% | -1.8% | -5.0%
CCCn1c(C)cs/c1=N\C(=S)Nc1ccccc1 | ? | 3.98µM* | ? | 3.8% | 5.62µM* | ?
CCCCCCCCN1C(=O)[C@H](CC(=O)NCc2cccc3ccccc23)C[C@@]2(C(=O)OC)CC(C)(C)CC=C12 | 11.6µM* | nt | -1.6% | nt | nt | -66.7%
Cc1noc(-c2cn(C3CCN(C(=O)Cc4ccc(Br)cc4)CC3)nn2)n1 | nt | nt | 13.4% | nt | nt | nt
COc1cc2c(cc1OC)CN(C(=O)/C=C/c1ccc(F)cc1)CC2 | ? | 28.2% | 1.3% | -16.1% | -12.4% | ?
COc1ccc(NC(=S)N2CCC(C(=O)c3ccc(C)cc3)CC2)cc1 | 8.2µM* | 4.7% | ? | -5.3% | -14.6% | ?
Cc1ccc(-c2cc(C(=O)N3CCN(C(=O)c4ccco4)CC3)c3ccccc3n2)o1 | nt | nt | 17.8µM* | nt | nt | nt
CCOC(=O)C(C(=O)OCC)c1cc(Br)c2noc3c2c1C(=O)c1ccccc1-3 | 2.59µM* | ? | ? | ? | ? | 3.66µM*
COc1cccc(C(=O)N2CCOc3ccc(CN4CCc5ccccc5C4)cc3C2)c1 | nt | nt | 48.7% | nt | nt | nt
O=C(c1cc(-c2ccncc2)nc2ccccc12)N1CCN(S(=O)(=O)/C=C/c2ccccc2)CC1 | 18.4µM* | 4.7% | 5.4% | ? | -17.3% | ?
OC1CCN(c2c3c(nc4cc(-c5ccc(Cl)cc5)nn24)CCC3)CC1 | 20.6µM* | -8.2% | 0.0% | 18.4µM* | -9.0% | 23.1µM*
c1nc(N2CCOCC2)c2cc(-c3ccoc3)ccc2n1 | ? | -10.6% | ? | nt | -5.4% | 8.2µM*
CCc1nc2ccc(C(=O)N(C)Cc3ccco3)cn2c1N(CC)Cc1cccc(Br)c1 | 13µM* | nt | -24.1% | nt | nt | 11.6µM*
CC(=O)NC/C(C)=N\Nc1ccc([N+](=O)[O-])cc1 | ? | 7.5% | ? | ? | -12.6% | ?
COc1c(C)cc(Br)cc1C(=O)Nc1cccc(NC(=O)c2ccco2)c1 | ? | ? | 21.1% | ? | -16.0% | ?
